According to PubChem BioAssay:

Target: E3 ubiquitin-protein ligase XIAP (Homo sapiens) (UniProt P98170)
Assay: XIAP binders, primary screen, biophysical, small-molecule microarray, fluorescence 635 nm (AID 1181);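 further: score merges 667 nm emission and signal to noise over triplicate slides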
Details: small-molecule microarray binding, higher = more signal

E3 ubiquitin-protein ligase XIAP (Homo sapiens), sequence (P98170 whole entry, looked up): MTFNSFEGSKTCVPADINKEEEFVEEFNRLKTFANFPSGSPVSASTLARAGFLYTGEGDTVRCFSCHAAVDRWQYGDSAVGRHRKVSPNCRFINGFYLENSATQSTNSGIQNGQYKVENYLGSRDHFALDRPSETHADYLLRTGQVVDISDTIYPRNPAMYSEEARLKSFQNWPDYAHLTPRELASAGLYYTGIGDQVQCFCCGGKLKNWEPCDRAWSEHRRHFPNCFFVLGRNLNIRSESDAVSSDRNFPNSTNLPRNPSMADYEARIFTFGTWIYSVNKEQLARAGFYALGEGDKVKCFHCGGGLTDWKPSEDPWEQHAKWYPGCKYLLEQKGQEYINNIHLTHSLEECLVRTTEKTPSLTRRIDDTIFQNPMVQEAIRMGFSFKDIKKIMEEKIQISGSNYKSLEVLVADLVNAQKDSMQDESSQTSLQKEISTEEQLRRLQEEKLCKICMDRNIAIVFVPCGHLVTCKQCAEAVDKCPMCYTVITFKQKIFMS

| SMILES | composite z-score |
| --- | --- |
| CN1CCC(CCCO)=CC1c1cccs1 (stereo unspecified) | -0.319 |
| CCCCCN1CC=CC23O[C@@H]4C=CCOC(=O)[C@@H]4[C@H]2C(=O)N(C(C)CO)[C@@H]3C1=O (stereo partly specified) | -0.269 |
| Cc1ccc(S[C@]2(C(=O)NCC(C)C)CC(=O)N(Cc3cc(C(F)(F)F)cc(C(F)(F)F)c3)[C@@H]2c2ccc(CO)cc2)cc1 | -0.142 |
| CC1CC/C=C\[C@H]2OC34C=CCN(Cn5nnc6ccccc65)C(=O)[C@H]3N(CCCCCO)C(=O)[C@@H]4C2C(=O)O1 (stereo partly specified) | -0.148 |
| COc1ccc([Si](C)(C)[C@@H]2[C@@H](CCO)O[C@]3(C(=O)N(Cc4cccc(N5CCOC5=O)c4)c4ccccc43)[C@H]2C)cc1 | -0.0599 |
| CCCCN1CC=CC23O[C@@H]4C=CCCOC(=O)C4[C@H]2C(=O)N(CCCCCO)[C@@H]3C1=O (stereo partly specified) | 0.0357 |
| COc1ccc(CCNC(=O)[C@@]2(C)c3ccccc3C(=O)N(c3ccc(C)cn3)[C@H]2c2ccc(CO)cc2)cc1 | -0.0838 |
| COC(=O)[C@@]1(Cc2ccc(OC)cc2)[C@H]2c3cc(C(=O)N4CCCC4)n(Cc4nc5ccccc5[nH]4)c3C[C@H]2CN1C(=O)c1ccccc1 | 0.62 |
| [N-]=[N+]=NCc1ccccc1[C@@H]1OC(c2ccc(OCCCO)cc2)=N[C@]1(CCS(=O)(=O)c1ccccc1)C(=O)N1CCOCC1 | 0.0512 |
| CCOC(=O)C1=CC[C@H]2C(=O)N(c3ccccc3)C(=O)[C@@H]12 | 0.154 |
| COC(=O)[C@@]1(Cc2ccc(F)cc2)[C@H]2c3cc(C(=O)N(C)C)n(Cc4ccc(C)o4)c3C[C@H]2CN1C(=O)c1ccccc1 | 1.87 |
